# Compound activity deposited in PubChem by several laboratories.
# MPTP block = permeability transition pore inhibition; isolated mouse mitochondria, Ca2+ swelling absorbance, 30 min; inhibition, % at 10 µM; hit rate 1.4% among 360,000;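 active = inhibition of 50% or more, scaled per plate between neutral and stimulator controls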;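 note: 0% = DMSO wells given calcium and 100% = 1 mM EGTA wells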
# Pemphigus Ab inh = human desmoglein-3 autoantibody binding inhibition; P32926; binding (percent of control), % at 10 µM; hit rate 0.48% among 310,000; DSG3-coupled beads, scFv-anti-DSG3-GFP binding, flow cytometry; stronger effect = lower value;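 active = binding more than 3 SD below its plate's average and above zero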;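 note: hits lower antibody fragment binding to DSG3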
# proKLK7 act = activators of human kallikrein-7 zymogen | P49862 | hit rate 0.9% among 370,000 | activation, % at 7 µM | purified proKLK7, EDANS-DABCYL substrate fluorescence; 100% is mature enzyme control, 0% vehicle;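 active = activation above the mean of all tested compounds plus 3 SD, computed per campaign excluding outliers beyond control limits, cut at about 13% in these data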
# Target sequence (P49862 whole entry, looked up): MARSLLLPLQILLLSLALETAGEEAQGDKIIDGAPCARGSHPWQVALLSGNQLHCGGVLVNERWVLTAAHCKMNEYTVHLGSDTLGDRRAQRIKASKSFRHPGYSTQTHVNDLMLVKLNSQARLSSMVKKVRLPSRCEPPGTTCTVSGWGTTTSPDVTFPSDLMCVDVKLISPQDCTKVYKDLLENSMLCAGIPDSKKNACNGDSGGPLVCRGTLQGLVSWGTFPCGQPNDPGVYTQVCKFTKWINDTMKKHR
# rCAG binder = molecules binding r(CAG) RNA repeats. inhibition, % at 3 µM. hit rate 1.3% among 370,000. r(CAG) RNA repeat, TO-PRO-1 dye displacement fluorescence;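 active = inhibition above the plate cutoff, the mean of all test compounds on that plate plus 3 SD, cut at about 35% in these data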;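 note: 0% = DMSO alone and 100% = 100 µM mitoxantrone as full dye displacement; higher means more dye released from RNA so lower well fluorescence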
# ADAM10 inh = inhibits human ADAM10; recombinant ADAM10, EDANS/DABCYL FRET peptide cleavage, 3 h; inhibition, % at 7 µM; hit rate 0.62% among 370,000; AID 720582;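 active = inhibition above a per-campaign cutoff equal to the mean of compounds falling between control-based bounds plus 3 SD, cut at about 20% in these data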;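 note: 0% = DMSO wells while the 100% control is not disclosed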
# ADAM17 inh = inhibitors of human ADAM17; P78536; recombinant ADAM17, EDANS/DABCYL FRET peptide cleavage; inhibition, % at 6.95 µM; hit rate 0.83% among 370,000; AID 720648;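 active = inhibition above the mean of compounds lying between control limits plus 3 SD, set per campaign, cut at about 8.5% in these data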;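 note: 0% = DMSO-only wells as the low control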
# ADAM10 confirm = human ADAM10 inhibition, confirmation; shares compounds with ADAM10 inh; ADAM10 QFRET peptide cleavage, EDANS fluorescence; inhibition, % at 6.95 µM; hit rate 1% among 2,100; AID 743208;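 active = inhibition above about 20% chosen separately for each screening run, limit read from the data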;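 note: 0% = DMSO wells and 100% = marimastat wells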
# ADAM17 ctr = inhibits human ADAM17 in ADAM10 exosite counter-screen; inhibition, % at 6.95 µM; hit rate 0.5% among 2,100; shares compounds with ADAM10 inh; ADAM17 QFRET peptide cleavage, EDANS fluorescence; AID 743214;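 active = mean triplicate inhibition above the solvent-only control wells' mean plus 3 SD, cut at about 12% in these data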;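 note: 0% = DMSO wells and 100% = marimastat wells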
# ADAM10 counter = counter-screen for ADAM17 exosite inhibitors: inhibitors of human ADAM10; hit rate 47% among 2,900; shares compounds with ADAM17 inh; AID 743256; recombinant ADAM10, EDANS/DABCYL FRET peptide cleavage, 3 h; inhibition, % at 6.95 µM;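 active = mean inhibition over the triplicate runs exceeds the activity threshold set in the earlier primary screen, cut at about 20% in these data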;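 note: 0% = DMSO wells and 100% = marimastat wells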
# ADAM17 confirm = confirmation of inhibitors of human ADAM17; recombinant ADAM17, EDANS/DABCYL QFRET peptide cleavage; shares compounds with ADAM17 inh; hit rate 65% among 2,900; inhibition, % at 6.95 µM;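 active = mean inhibition across replicates above the hit cutoff set in the primary screen, cut at about 8.5% in these data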;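 note: 0% = DMSO wells and 100% = marimastat wells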
# * hit, by the source's call; i = inactive; nt = no result given; ! = a repeat was not active. A selection: hits, their analogues and other compounds. The true share with any hit is near 4.7%.
SMILES,MPTP block,Pemphigus Ab inh,proKLK7 act,rCAG binder,ADAM10 inh,ADAM17 inh,ADAM10 confirm,ADAM17 ctr,ADAM10 counter,ADAM17 confirm
C[C@H](CO)N1C[C@H](C)[C@H](CN(C)S(=O)(=O)c2cccs2)Oc2ccc(NC(=O)Nc3ccc4c(c3)OCO4)cc2CC1=O,-0.2,101.3,0.4,13.0,26.9*,12.9*,1.9,0.4,16.1,14.0*
C[C@@H]1CN([C@H](C)CO)C(=O)c2c(c3ccccc3n2C)-c2ccccc2CO[C@@H]1CN(C)C(=O)Nc1ccc2c(c1)OCO2,-0.6,104.3,0.5,7.2,21.5*,13.8*,3.7,1.1,19.9*,9.5*
O=C(CN(Cc1cccs1)S(=O)(=O)c1ccc(S(=O)(=O)NC2CCCCC2)cc1)Nc1ccccc1,21.2,125.1,0.6,9.4,36.0*,16.9*,11.2,3.2,50.3*,24.9*
O=[N+]([O-])c1ccc(-c2nc(Cl)c3c(n2)CCCC3)o1,0.4,105.0,-0.1,6.4,-8.7,3.9,nt,nt,nt,nt
NC(=O)[C@H]1CC2(CC(c3cccc(NC(=O)COc4ccc(Cl)cc4)c3)=NO2)CN1C(=O)C(c1ccccc1)c1ccccc1 (stereo not given in full),-3.4,102.8,0.6,13.2,30.6*,11.5*,11.7,4.3,30.3*,14.5*
Cc1ccccc1Cn1cc(S(=O)(=O)CC(=O)Nc2nccs2)c2ccccc21,6.6,97.9,-0.1,7.5,22.9*,2.4,3.7,0.3,nt,nt
CC(OC(=O)Cc1ccc(Br)cc1)C(=O)NC1CCCC1 (stereo not given),1.2,87.0,-0.7,1.2,-1.7,-1.0,nt,nt,nt,nt
Cc1ccc(S(=O)(=O)Nc2ccc(-c3csc(-c4ccccc4)n3)cc2)cc1,4.1,112.5,-1.4,28.0,31.1*,15.5*,19.1,5.5,24.1*,19.8*
COc1c(C(=O)Nc2ccc(Br)cn2)ccc2ccccc12,1.2,95.6,0.1,6.8,-1.4,-2.1,nt,nt,nt,nt
COc1ccc2c(c1)C1C=CCC1C(c1cc3c(cc1Br)OCO3)N2 (stereo not given),1.0,96.2,0.1,12.4,22.2*,9.1*,3.0,2.1,-2.5,0.1
Oc1c(Cl)cc(Cl)cc1/C=N/Nc1ncc(Br)cn1,-1.3,99.8,0.6,2.2,-9.0,-4.2,nt,nt,nt,nt
CC(C)C[C@@H](CSc1ccccc1)N1CCN(CC(C)C)CCC1=O,-1.0,99.3,0.2,-12.2,3.9,0.0,nt,nt,nt,nt
CCN(CC(=O)Nc1ccc(NC(C)=O)cc1)C(=O)c1cccc(S(=O)(=O)N2CCc3ccccc3C2)c1,-0.4,96.7,0.6,5.6,-8.0,-5.1,nt,nt,nt,nt
Nc1nc(-c2ccccc2)c(N=Nc2ccccc2Cl)s1,11.5,101.2,0.9,24.7,25.6*,15.9*,14.4,4.6,39.7*,25.1*
Cc1ccccc1-c1cc(C(=O)NCc2ccc(OC(F)(F)F)cc2)n(CC2CC(c3cccnc3)=NO2)n1 (stereo not given),0.6,100.7,-0.2,2.0,21.2*,10.3*,5.3,3.2,25.4*,13.0*
Cc1ccccc1NC(=O)Cc1nc(COC(=O)Cc2c(F)cccc2Cl)cs1,-0.7,nt,0.3,-1.2,8.8,3.9,nt,nt,nt,nt
CCN(c1ccc(OC)cc1)S(=O)(=O)c1nnc(NC(=O)c2ccco2)s1,6.9,nt,0.2,20.5,-5.0,-3.4,nt,nt,nt,nt
CCOC(=O)C1(C)CCN1C(=O)c1ccc(C)cc1 (stereo not given),-1.0,nt,0.5,0.6,6.9,7.4,nt,nt,nt,nt
CCN=C1NC(c2cccc(Cl)c2)C(C(=O)OC)=C(C)N1Cc1ccccc1C(F)(F)F (stereo not given),nt,nt,0.6,4.3,-15.1,-1.4,nt,nt,nt,nt
N#CCCN(C(=O)COC(=O)c1ccc(CNS(=O)(=O)c2ccc(F)c(Cl)c2)cc1)c1ccc(F)cc1,1.1,101.9,0.5,1.8,20.6*,11.6*,1.6,0.5,34.5*,22.0*
CC(C)(C)NC[C@@H](O)COc1cccc2c1CCCC2=O,-0.6,121.9,-0.2,3.4,-5.9,-3.4,nt,nt,nt,nt
Nc1cc(OC(=O)c2c(F)cccc2Cl)nn1S(=O)(=O)c1ccccc1,1.8,nt,-0.1,6.9,28.0*,11.8*,7.1,1.9,18.3,11.2*
CC(=O)c1cc(-c2ccc(Cl)c(Cl)c2)c(=O)n2c1CCC2,nt,nt,0.0,4.3,-14.8,-13.5,nt,nt,nt,nt
OC(c1cccc(Cl)c1)c1ncc(-c2ccc(Oc3ccccc3)cc2)[nH]1 (stereo not given),3.2,nt,-0.9,4.9,24.7*,11.2*,9.5,4.2,41.8*,21.0*
CCCc1nc2ccccc2c(C(=O)OCC(=O)Nc2ccc(S(=O)(=O)N3CCOCC3)cc2)c1CC,33.0,nt,-0.2,14.4,40.2*,17.5*,10.3,4.0,29.8*,18.4*
SMILES,MPTP block,Pemphigus Ab inh,proKLK7 act,rCAG binder,ADAM10 inh,ADAM17 inh,ADAM10 confirm,ADAM17 ctr,ADAM10 counter,ADAM17 confirm
Nc1nc(Nc2ccccc2)nc(NCc2ccco2)c1[N+](=O)[O-],1.8,85.0,-0.3,19.4,21.5*,9.7*,2.2,0.8,35.7*,19.4*
Cc1cc(F)ccc1C(O)c1ncc(-c2ccc(Oc3ccccc3)cc2)[nH]1 (stereo not given),3.0,nt,-0.2,5.0,29.5*,11.8*,6.0,2.3,19.9*,14.2*
CN1CCN(c2oc(COc3ccc(-c4ccccc4)cc3)nc2C#N)CC1,1.4,132.2,0.9,0.6,26.6*,18.1*,3.2,0.8,23.4*,14.3*
COc1ccccc1-n1c(Cc2cccc3ccccc23)nnc1SCC(=O)O,nt,nt,0.5,15.4,2.6,0.3,nt,nt,nt,nt
Cc1[nH]c2ccccc2c1C(=O)COC(=O)C1CC(=O)N(Cc2ccccc2)C1 (stereo not given),-2.4,100.5,-0.4,-4.9,7.5,-0.8,nt,nt,nt,nt
COc1ccc([C@@H]2CC=C(C(=O)O)[C@H](c3ccccc3)N2S(=O)(=O)c2ccc(C)cc2)cc1OC,-1.9,122.5,0.0,23.0,-8.3,-1.1,nt,nt,nt,nt
